The text below walks through data of PubChem BioAssay AID2057 (The Scripps Research Institute Molecular Screening Center, 2009).

The campaign covered roughly 320,000 compounds. About 2,100 (0.66%) were called active.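 How the source made its calls: active means inhibition above the mean inhibition of all tested compounds plus 3 SD, set per campaign (cut at about 40% in these data); inactive means the rest.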 What follows is part of a selection rich in actives, with near analogues and random picks from the rest.

For the experiment, the target named is Induced myeloid leukemia cell differentiation protein Mcl-1 (Homo sapiens) (UniProt Q07820). The experiment can be described thus: inhibitors of MCL1 binding to BIM-BH3, primary screen, biochemical, fluorescence polarization (AID 2057).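 Further: 0% = DMSO wells and 100% = unlabeled Bim-BH3 peptide control; higher means more loss of mP so more displacement of Bim peptide.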 The note with it: GST-MCL1 / FITC-Bim-BH3 fluorescence polarization; at 10.9 µM; active compounds read high.
Chain of Induced myeloid leukemia cell differentiation protein Mcl-1 (Homo sapiens) (Q07820 whole entry, looked up): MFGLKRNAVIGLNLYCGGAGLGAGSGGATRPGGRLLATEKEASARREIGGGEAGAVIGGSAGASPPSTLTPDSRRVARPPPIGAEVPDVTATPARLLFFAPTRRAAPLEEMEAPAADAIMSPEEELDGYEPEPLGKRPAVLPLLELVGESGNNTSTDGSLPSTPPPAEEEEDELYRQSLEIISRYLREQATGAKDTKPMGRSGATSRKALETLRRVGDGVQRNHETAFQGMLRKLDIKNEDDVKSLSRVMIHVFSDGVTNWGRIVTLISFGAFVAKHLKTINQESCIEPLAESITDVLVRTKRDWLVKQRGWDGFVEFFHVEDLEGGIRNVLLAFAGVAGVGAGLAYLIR
What is called inhibition is the change of the read-out against control, counted positive when it falls. On to `CC1(C)Cc2c(C#N)c(SCc3nc4ccccc4[nH]3)nc(N3CCOCC3)c2CO1`, for which the inhibition is 3.45% (inactive).

As for `CCCC[C@@H]1CN=C(N)N1CCc1cc(C(F)(F)F)cc(C(F)(F)F)c1`, the inhibition was 10.6% (inactive).

For `CCC1(C)Cc2c(sc3nc(SC)[nH]c(=O)c23)CO1` (configuration not stated), the inhibition is 6.42% (inactive).

For the molecule `CC(=O)Nc1ccc(S(=O)(=O)NC2Cc3ccccc3C2)cc1`, the inhibition is 1.26% (inactive).

With `CN1CCc2nc(SC(C(=O)O)c3ccccc3)c(C#N)c(-c3cccs3)c2C1` (configuration not stated), the inhibition was 45.7% (active).

For the molecule `O=C(C/C(=N\NC(=O)c1ccccc1Br)C(F)(F)F)c1cccs1`, the inhibition is 12.5% (inactive).

In the case of `CC(=O)Nc1ccc(S(=O)(=O)N2CCC(C(=O)NC3CC3)CC2)cc1`, the inhibition is -6.89% (inactive).

Consider `C=CCOc1cccc(C2C(C(=O)c3ccc(C)o3)=C(O)C(=O)N2CCCn2ccnc2)c1` (configuration not stated), for which the inhibition was -4.11% (inactive).

Regarding `CCCSC(=S)NC1CCS(=O)(=O)C1` (configuration not stated), the inhibition was 2.09% (inactive).

With `O=C(C1CCC1)N1CCN(S(=O)(=O)c2ccc([N+](=O)[O-])cc2)CC1`, the inhibition is -7.38% (inactive).

As to `Cn1cnnc1SCc1nnc(-c2ccccc2Br)o1`, the inhibition is 5.99% (inactive).

`Cc1nnc(NC(=O)/C=C/c2ccco2)s1`: the inhibition is 53.5% (active).

Turning to `CSc1c(SCc2ccccc2)cnn(Cc2ccccc2)c1=O`, the inhibition is 181% (active).

For the molecule `COc1ccc(CC(=O)Nc2c3c(nn2-c2cccc(Cl)c2)CS(=O)C3)cc1` (configuration not stated), the inhibition is -2.25% (inactive).

As to `CCC(CC)c1nnc(NC(=O)/C=C/c2ccco2)s1`, the inhibition was -2.29% (inactive).

With `CC(C)(C)NC(=O)COC(=O)c1cc(Br)ccc1Cl`, the inhibition was -2.96% (inactive).

Regarding `COc1ccccc1C(=O)NCCC(=O)NC(C)CCc1ccccc1` (configuration not stated), the inhibition was -13.4% (inactive).

As to `O=C(c1ccc(OC2CCN(C(=O)c3cccnc3)CC2)cc1)N1CCCCCC1`, the inhibition is 1.48% (inactive).

As to `C1=C(N2CCOCC2)/C(=C/c2nc3ccccc3[nH]2)CC1`, the inhibition was 105% (active).

As for `COc1ccc(OC)c2[nH]c(=O)c(CCNC(=O)C(=O)c3c[nH]c4ccccc34)cc12`, the inhibition is 7.82% (inactive).

Consider `COC(=O)C1CCN(C(=O)c2cc(=O)[nH]c3ccccc23)CC1`, for which the inhibition was -5.36% (inactive).

As to `O=C(NCCCCc1ccccc1)C1CC(c2ccc([N+](=O)[O-])cc2)=NO1` (configuration not stated), the inhibition is 12.6% (inactive).

Regarding `Nc1cc(N2CCCCCC2)c2nonc2c1[N+](=O)[O-]`, the inhibition is 48% (active).

For `O=C(C1=C(O)C(=O)N(Cc2ccccc2)C1c1ccco1)c1ccco1` (configuration not stated), the inhibition was 4.91% (inactive).

`CCOc1ccc(NC(=O)CCCCCN2C(=O)[C@@H]3Cc4ccccc4CN3C2=O)cc1`: the inhibition was 6.32% (inactive).

Take `Cn1c(Nc2ccccc2)cc(=O)n(C)c1=O`: the inhibition is -3.95% (inactive).

In the case of `COc1cccc(Nc2ncccc2C(=O)O)c1`, the inhibition was 1.4% (inactive).

Turning to `CN(C(=O)COC(=O)c1nc(Cl)ccc1Cl)C1CCS(=O)(=O)C1` (configuration not stated), the inhibition is -0.55% (inactive).

Regarding `O=C(CN1CCN(S(=O)(=O)c2ccc(Cl)s2)CC1)N1CCCCC1`, the inhibition was 5.82% (inactive).

For the molecule `O=C(CCc1c[nH]c2ccccc12)NCCOc1ccccc1`, the inhibition was 0.99% (inactive).

Take `O=[N+]([O-])c1cc(Cl)cc(/C=N/NC(=S)Nc2cc(S(=O)(=O)N3CCOCC3)ccc2Cl)c1O`: the inhibition was 52.5% (active).

Turning to `CC(C)CCN1CCN(Cc2cn[nH]c2C2CCCCC2)CC1CCO` (configuration not stated), the inhibition was -6.25% (inactive).

Regarding `CN(C(=O)COC(=O)c1cc(=O)[nH]c2ccccc12)C1CCCCC1`, the inhibition was 1.49% (inactive).

On to `CCCc1nc2c(c(=O)c3ccccc3n2C)c(=O)n1C1CCCCCC1`, for which the inhibition is -7.58% (inactive).

For `COc1cccc(NC(=S)N(CCc2c(C)[nH]c3ccccc23)Cc2ccco2)c1`, the inhibition is 4.2% (inactive).

As to `CCOc1ccc(N2CC(C(=O)NCCN3C(=O)S/C(=C\c4cccnc4)C3=O)CC2=O)cc1` (configuration not stated), the inhibition was -2.41% (inactive).

As to `Nc1cc(N)nc(SCC(=O)Nc2cccc(S(=O)(=O)N3CCCCC3)c2)n1`, the inhibition is -0.58% (inactive).

Take `COc1ccc(CN2CC(C(=O)NC3CCCCC3)CC2=O)cc1` (configuration not stated): the inhibition is 1.62% (inactive).

Take `Cc1ccnc(NC(=O)CNC(=O)c2ccccc2)c1`: the inhibition was 6.08% (inactive).

In the case of `CSCCC(NC(=O)c1ccc(Cl)cc1Cl)C(=O)NNC(=O)c1csc(N2CCOCC2)n1` (configuration not stated), the inhibition is 12.3% (inactive).

On to `COc1cccc(COc2ccc(N(C)S(=O)(=O)c3ccccc3)cc2)c1`, for which the inhibition was -7.28% (inactive).

For the molecule `CCCC1NC(=O)NC(C)=C1C(=O)OCC` (configuration not stated), the inhibition was -0.76% (inactive).

As for `O=C(NCc1ccccn1)c1ccc2nc(-c3ccco3)c(-c3ccco3)nc2c1`, the inhibition was 106% (active).

With `COCCN(CCOC)c1nc(N)c2c(N)nc3c(c2c1C#N)CC(=O)N3Cc1ccc(Cl)cc1`, the inhibition was 56.7% (active).

`N/C(=N\OC(=O)CCc1ccccc1)c1cccnc1`: the inhibition was 4.17% (inactive).

`CC(C)c1ccc2oc(=O)cc(CN3CCN(Cc4ccccc4)CC3)c2c1`: the inhibition was -0.09% (inactive).

Regarding `Cc1c(C)c(C)c(S(=O)(=O)N2CCC3(CC2)OCCO3)c(C)c1C`, the inhibition was 6.11% (inactive).

Take `COc1ccc(CN2C(=O)C(C)S/C2=N/N=C/c2ccco2)cc1` (configuration not stated): the inhibition is 4.92% (inactive).

Regarding `Cn1cccc1/C=C1\SC(=O)N(CC(=O)Nc2ccc(F)cc2)C1=O`, the inhibition is -0.64% (inactive).

Take `O=C1N[C@@H](Cc2ccccc2)C(=O)N2[C@@H]3N(S(=O)(=O)c4ccc(F)cc4)c4ccccc4[C@]3(Br)C[C@@H]12`: the inhibition is 8.03% (inactive).

Take `COc1ccc(Cl)cc1NC(=O)CCS(=O)(=O)c1cc2c(cc1C)NC(=O)CO2`: the inhibition was 8.54% (inactive).

With `C/C(=N\NC(=O)c1ccoc1C)c1ccccc1O`, the inhibition was 4.86% (inactive).

`COc1ncnc2c1N=C1CC(C)(C)CC(N)=C1S2`: the inhibition is 191% (active).

As to `O=C1c2ccccc2-c2ncnc3c(N4CCOCC4)cc(N4CCOCC4)c1c23`, the inhibition was 48.8% (active).

On to `COC(=O)c1sc(NC(=S)NC(=O)c2ccc(C)cc2)nc1C`, for which the inhibition is 98.3% (active).

On to `O=C(NNS(=O)(=O)c1ccccc1)c1cnn(-c2ccc(Cl)cc2)c1C(F)(F)F`, for which the inhibition was 6.42% (inactive).

Take `O=C(OCc1cc(Cl)ccc1OC(F)F)c1cccnc1`: the inhibition is -0.26% (inactive).

Take `COC(=O)/C=C\C(=O)Nc1cccc([N+](=O)[O-])c1`: the inhibition was 2.27% (inactive).

Turning to `Cc1ccc(C(=O)NC(=S)Nc2ccccc2C)cc1`, the inhibition was 4.14% (inactive).

As to `CCc1c(-c2ccccc2)nc(N)c(C#N)c1-c1cccs1`, the inhibition is 11.5% (inactive).

With `O=C1c2ccccc2C(=O)N1c1cccc2ccccc12`, the inhibition was 2.1% (inactive).

`Cc1ccc(C(=O)NC(=S)Nc2ccc(N3CCOCC3)cc2)cc1`: the inhibition is 46.3% (active).

Take `CCN(CC)C(=O)Oc1ccc(Br)cc1C(=O)Nc1ccc(F)c(Cl)c1`: the inhibition was 1.92% (inactive).

For `CSc1ncccc1C(=O)OCc1ccc(Br)cc1`, the inhibition is 4.52% (inactive).

Consider `O=C(O)c1cc(Cl)c(Cl)cc1C(=O)Nc1cccc2ncccc12`, for which the inhibition is -1.24% (inactive).

Take `O=[N+]([O-])c1ccc(F)cc1Oc1nc(-c2cccnc2)nc2ccccc12`: the inhibition is -2.6% (inactive).

`COc1ccc(C2C3=C(CCCC3=O)N(CC(=O)O)C3=C2C(=O)CCC3)cc1`: the inhibition was 8.95% (inactive).

With `COCCn1c(SCC(=O)Nc2nc(C)cs2)nnc1C(C)C`, the inhibition is -2.37% (inactive).

On to `CC[C@]1(O)CC2CN(CCc3c([nH]c4ccccc34)[C@@](C(=O)OC)(c3cc4c(cc3OC)N(C=O)[C@H]3[C@@](O)(C(=O)OC)[C@H](OC(C)=O)[C@]5(CC)C=CCN6CC[C@]43[C@@H]65)C2)C1` (some centres not stated), for which the inhibition is 20.2% (inactive).

For the molecule `C=CCNc1nnc(SCC(=O)N2CCCCC2)c2ccccc12`, the inhibition was 120% (active).

For `CCOP1(=O)C=C(C(C)(C)C)OC1c1ccc(F)cc1` (configuration not stated), the inhibition is -0.66% (inactive).

`Cc1cc(O)c(Sc2ccccc2)c(=O)o1`: the inhibition is 2.06% (inactive).

As for `O=c1[nH]c(-c2ccccc2)c(-c2ccccc2)[nH]1`, the inhibition was 1.68% (inactive).

In the case of `CCOC(=O)c1cc2n(c1N)-c1ccccc1C2=O`, the inhibition was 153% (active).

Take `Cn1c(-c2ccc(C(F)(F)F)cc2)cc2onc(-c3ccccc3)c2c1=O`: the inhibition was 4.36% (inactive).

`Cc1cccc(C)c1Nc1c(-c2ccccc2O)nc2ncccn12`: the inhibition is 0.37% (inactive).

`COc1cccc(C2Nc3cccc4cccc(c34)N2)c1`: the inhibition was 22.2% (inactive).

For the molecule `O=C(COC(=O)c1n[nH]c2ccccc12)NCc1ccccc1`, the inhibition is -0.26% (inactive).

`CC1CCc2sc(C(=O)NCC(c3ccco3)N3CCCCC3)cc2C1` (configuration not stated): the inhibition was -3.03% (inactive).

As to `O=C(NCCc1ccccc1)C1CCN(S(=O)(=O)c2ccc(Br)s2)CC1`, the inhibition is -0.6% (inactive).

Regarding `Cc1cccc(OCC(=O)NCC(=O)N/N=C/c2ccc(N(C)C)cc2)c1`, the inhibition was 5.85% (inactive).

Regarding `O=C(CN1CCN(c2ccccc2O)CC1)NC(=O)NCc1ccccc1`, the inhibition is 5.09% (inactive).

Take `CCC(C)[C@H]1COCCS(=O)(=O)N1Cc1ccc(C)cc1` (some centres not stated): the inhibition is -11.6% (inactive).

In the case of `Cc1ccc(C2Nc3cccc4cccc(c34)N2)cc1`, the inhibition was 53.9% (active).

With `Cc1cc(C)n2nc(C(=O)N(C)C(c3ccccc3)c3ccccc3)nc2n1`, the inhibition was -7.96% (inactive).

In the case of `COC(=O)CCCC1=CC2=CC(=O)C(C)(OC(=O)c3cccs3)C(=O)C2=CN1CC1CC1` (configuration not stated), the inhibition is 17.1% (inactive).

As to `COCCNC(=O)Nc1ccc2nc(-c3ccco3)c(-c3ccco3)nc2c1`, the inhibition was 131% (active).

Regarding `O=c1[nH]c2ccc(S(=O)(=O)N3CCCC3)cc2[nH]1`, the inhibition is 5.45% (inactive).

As for `CC(=O)NC(C)(C)C1CC=C(C)/C(=N\O)C1` (configuration not stated), the inhibition is -0.57% (inactive).

Take `COc1ccc(NS(=O)(=O)c2ccc(F)cc2F)cn1`: the inhibition is 8.27% (inactive).

For the molecule `COc1ccc(O)c(/C=N/N=C/c2cccc([N+](=O)[O-])c2)c1`, the inhibition is 3.97% (inactive).

As to `CNC(=O)N1c2ccccc2C=Cc2ccccc21`, the inhibition was -1.86% (inactive).
